Screening data (PubChem BioAssay)
3CLpro inhibitor = SARS-CoV 3CLpro protease inhibition | P0C6X7 | recombinant SARS-CoV 3CLpro, quenched FRET peptide cleavage | inhibition, % at 6 µM | 290,000 tested, 0.14% active | AID 1706; in the data active means inhibition above about 12%
Sa ugtP lethal = kills S. aureus RN4220 lacking UgtP | S. aureus RN4220 ugtP deletion, OD600 growth, 16 h | 330,000 tested, 0.54% active | growth inhibition, % (concentration not given with the values); in the data active means growth inhibition above about 68%;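 further: plate controls were untreated wells for no effect and antibiotic for full effect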
BJeLR viability = BJeLR cell viability loss | BJeLR (HRASV12) viability, CellTiter-Glo ATP luminescence, 48 h | inhibition, % (test concentration not listed) | 300,000 tested, 0.17% active | AID 1554; in the data active means inhibition above about 50%
PfHsp40 yeast = compounds rescuing yeast from Plasmodium falciparum HSP40 toxicity; growth rescue, % at 12.5 µM; AID 504582; 340,000 tested, 0.68% active; S. cerevisiae expressing PfHsp40, growth rescue, ATP luminescence; in the data active means growth rescue above about 28%, passing the limit was not always enough;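 further: yeast W303a lacking pdr1 and pdr3 grown in galactose medium; growth measured after three days at 30 °C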
RN4220 kill = S. aureus RN4220 growth inhibition; OD600, 16 h; inhibition, % (concentration not given with the values); 330,000 tested, 0.33% active; AID 1259311; in the data active means inhibition above about 85%;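 further: plate controls were untreated cells for no effect and reference antibiotic for full effect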
The depositor's hits bear a star; ? = inconclusive; . = not tested or not shown; ! = a repeat was not active. In the library only some 1.3% were active in any assay of this set; here they are far more common.

SMILES | 3CLpro inhibitor | Sa ugtP lethal | BJeLR viability | PfHsp40 yeast | RN4220 kill
COc1ccc(NC(=O)COC(=O)c2ccc([N+](=O)[O-])o2)cc1Cl | 1.7 | 14.0 | . | -0.6 | 12.3
CCOc1ccccc1CNC(=O)CCCc1cn(C)c2ccccc12 | -1.8 | 4.4 | 10.1 | -0.5 | 9.0
CC(C)=CCc1c(O)cc(O)c2c(=O)c3c(CC=C(C)C)c(O)ccc3oc12 | . | 100.5* | 6.3 | . | 100.4*
Cc1ccc(-c2cc(-c3ccccc3Cl)[nH]n2)c(O)c1 | 7.0 | 10.6 | -2.4 | 136.5* | -7.4
CCOC(=O)C1CCN(S(=O)(=O)c2c(Cl)ccc3nonc23)CC1 | 2.5 | . | 60.4* | -0.1 | .
CCOC(=O)C1C2COc3ccccc3C2N2C(=O)N(c3ccc(C(F)(F)F)cc3)C(=O)[C@]12C (stereo partly specified) | . | 100.4*! | . | . | 100.7*!
CCN(CC)CCn1c2c(c(SCC(=O)Nc3nc(C)cs3)nc1=O)CCCC2 | . | 2.3 | 3.0 | 0.5 | 0.2
COc1ccc(NC(=O)Nc2ccc(C)cc2Br)c(OC)c1 | 2.8 | 4.3 | -0.4 | -1.4 | 8.0
CCCc1cc(-c2n[nH]c(=S)n2-c2cccc(C)c2)cs1 | 2.3 | 25.7 | 1.9 | 67.7* | -0.3
COc1cc(C=NNC(=O)c2ccncc2)ccc1O | . | 2.3 | . | . | 2.9
CC[N+]1=CN(c2ccccc2)C(C)=CC1(C)C | 3.6 | 3.1 | 0.2 | 0.5 | 6.5
CCCC1CC(C(=O)NC(C(C)Cl)C2OC(SC)C(O)C(O)C2O)N(C)C1 (stereo unspecified) | -0.4 | 100.0* | -3.2 | 0.9 | 100.2*
O=S(=O)(NC1CCCCCC1)c1ccc(Br)s1 | 3.5 | -6.5 | -10.5 | 58.6* | 7.2
CNC(=S)N/N=C/c1ccc(-c2ccc(C(=O)O)cc2)o1 | 0.7 | . | 51.5* | -1.1 | .
Cc1cc(/C=N/NC(=O)c2nn(C)cc2Cl)c(C)n1-c1cccc(Br)c1 | -5.6 | . | -4.3 | 2.4 | .
CN1/C(=C\C(=O)COC(=O)c2ccc([N+](=O)[O-])o2)C(C)(C)c2ccccc21 | 5.6 | 8.5 | -0.1 | 35.9* | 13.0
C/C(=N\O)c1ccc2c3ccccc3n(C)c2c1 | 0.9 | . | 14.0 | -0.2 | .
COc1cc(C#Cc2c(-c3cncn3C)n(C)c3ccc(Br)cc23)cc(OC)c1 | . | 98.7* | . | ? | 99.3*
O=C(COC(=O)c1ccc([N+](=O)[O-])o1)Nc1ccc(N2CCOCC2)cc1 | . | 11.8 | . | 94.8* | 7.6
COc1cc(C=NNC(=O)c2cc(C)oc2C)ccc1OCc1ccccc1 | . | 11.0 | . | . | -4.8
Cc1c(-n2c(O)c(C3=c4ccccc4=NC3=O)sc2=O)c(=O)n(-c2ccccc2)n1C | 3.8 | 12.3 | 9.8 | -1.0 | 5.6
O=C(c1ccc(NC2=NC3CS(=O)(=O)CC3S2)cc1)N1CCN(c2ccc(F)cc2)CC1 (stereo unspecified) | -5.1 | 5.0 | 5.4 | -0.2 | -10.0
Cn1c(CC(=O)Nc2ccc(Cl)c(Cl)c2)n[nH]c1=S | 2.0 | 2.4 | . | 0.5 | 3.6
CCCc1ccc(Oc2cc(C)nc(N3CCOCC3)n2)cc1 | -2.3 | 39.6 | -0.5 | 1.8 | 4.1
O=C1N/C(=N/N=Cc2ccco2)SC1Cc1ccccc1 (stereo unspecified) | . | -9.6 | . | . | -3.7
SMILES | 3CLpro inhibitor | Sa ugtP lethal | BJeLR viability | PfHsp40 yeast | RN4220 kill
CCCc1ccc(Oc2cc(N3CCOCC3)nc(-c3ccccc3)n2)cc1 | 4.0 | 89.1* | . | 0.7 | -12.0
CCN(CC)CCNCc1nc2ccccc2c(=O)n1-c1ccc(F)cc1 | 2.0 | 9.8 | -4.2 | -0.2 | 2.4
COc1cc(C(=O)NCCSc2ccc(Cl)cc2)cc(OC)c1OC | -5.9 | -5.4 | -1.9 | -0.7 | 0.5
Cc1cccc(C=CC(=O)c2ccc([N+](=O)[O-])o2)c1 | . | 100.4* | . | . | 100.7*
C=CCC1c2cccc(C(=O)O)c2C(=O)N1c1cccc(C)c1 (stereo unspecified) | -2.7 | 5.3 | -13.3 | 158.6* | 8.8
CCOC(=O)N1CCN(C(=O)c2cc(-n3cnnc3)ccc2Cl)CC1 | 1.4 | 4.6 | -0.6 | -1.0 | 6.1
CCCC(=O)NC(c1cccs1)c1cc([N+](=O)[O-])c2cccnc2c1O (stereo unspecified) | -1.8 | 91.4* | 10.8 | -0.4 | 79.5
Cc1ccc2c(c1)nnn2C1CCN(CC(=O)NNC(=O)c2ccco2)CC1 | -6.3 | 9.6 | . | -2.1 | -0.5
Cc1nn(-c2nc3ccccc3[nH]2)c(=O)c2ccccc12 | 0.2 | -2.6 | 89.6* | -6.1 | 4.5
CCOC(=O)c1c2c([nH]c(=S)c1C#N)CCCC2 | 1.4 | -0.6 | -17.7 | 13.1 | 5.2
COc1ccc(/C=C/C(=O)c2ccc([N+](=O)[O-])o2)cc1 | . | . | 13.7 | -0.3 | .
O=C(Nc1ccc(N2CCOCC2)cc1)c1cc2c(s1)CCCCC2 | 3.2 | 1.7 | 2.1 | 4.6 | 9.8
Cc1nn(-c2nc3ccccc3[nH]2)c(N)c1-c1ccc(Cl)cc1 | 6.3 | 95.1* | -0.8 | 3.3 | 56.9
Cc1ccc(/C=C2/Sc3ccccc3N(CC(=O)NCC3CCCO3)C2=O)cc1 (stereo unspecified) | 3.7 | 8.1 | -15.8 | 4.1 | 2.7
COc1cc(C#Cc2c(-c3cncn3C)n(C)c3ccc(-c4ccc(OC)c(OC)c4)cc23)cc(OC)c1 | . | 28.8 | . | 6.1 | 8.0
NC(=S)NN=Cc1c(O)c(Br)cc2oc3c(c12)CCCC3 | . | -14.9 | . | . | 26.7
O=Nc1c(O)n(Cc2ccc(Cl)c(Cl)c2)c2ccccc12 | 1.6 | -1.8 | -7.1 | 259.3* | -10.3
Cc1ccccc1NC(=O)c1cccc2nccnc12 | -1.9 | -3.1 | 4.3 | -0.8 | 5.9
CC(=O)c1c(C)[nH]c(C(=O)Nc2cc(F)ccc2C)c1C | 4.7 | 2.4 | -6.9 | 0.4 | 2.9
CC(=O)c1cccc(S(=O)(=O)N2CCCC(c3nc4c(nnn4Cc4ccccc4Cl)c(=O)[nH]3)C2)c1 (stereo unspecified) | 3.5 | 0.2 | -11.5 | 0.6 | 1.3
O=C(COC(=O)c1ccc([N+](=O)[O-])o1)NCc1ccc2c(c1)OCO2 | . | 6.2 | . | 167.8* | 10.6
COc1ccc(Cc2n[nH]c(=S)n2NC(=O)Nc2ccc(Cl)c(Cl)c2)cc1 | 6.2 | 99.8* | 8.4 | 0.2 | 100.4*
O=C(O)CSc1cc(NS(=O)(=O)c2cccc([N+](=O)[O-])c2)c2ccccc2c1O | 2.6 | 2.4 | -8.5 | 96.5* | 20.4
O=c1[nH]c2ccc(Br)cc2c(-c2ccccc2)c1N1CCOCC1 | 2.1 | -14.7 | 2.7 | 0.1 | -2.0
CC(C)CCNC(=O)c1onc(CSc2ccc(F)c(F)c2)c1C(=O)NCCC(C)C | . | -46.1 | 1.1 | 37.3* | -7.9
Cc1ccc(C(C)C)c(OCc2nn(CC(=O)c3ccc(OC(F)F)cc3)c3[n+]2CCCCC3)c1 | 3.5 | 95.3* | -0.9 | -1.1 | 100.5*
Cc1ccc(Oc2ccccc2/C=N/O)cc1 | 1.8 | . | 7.2 | -0.8 | .
Cc1c(C(=O)OCC(=O)N2CC(=O)Nc3ccccc32)oc2ccc(Br)cc12 | -1.4 | 7.9 | 67.6* | -0.1 | 4.8
